# According to PubChem BioAssay (NCATS):
# Records with an inconclusive call do not appear. Active and inactive are the calls of the source. Calls follow the shape of the dose curve; as a rule, active = well fitted curve in the direction sought with a large enough effect; inconclusive = small, poorly fitted or top-dose-only effect, or another doubt; inactive = no such curve, though single readings can be large; an effect the other way counts as inactive or inconclusive.
# Experiment: qHTS of pediatric cancer cell lines to identify multiple opportunities for drug repurposing: Primary screen for U-2 OS cells (AID 1347096); also: nearly all actives have a fitted effect of over 50% in size
# Conditions: U-2 OS viability, CellTiter-Glo luminescence, 48 h; series mostly up to 46 µM
# How it was run: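 Viability after 48 h compound treatment at 37C, 500-1,000 cells/well, read as ATP luminescence with CellTiter-Glo. Primary screens used 11-point (MIPE, 0.78 nM-46 µM) or 8-point (NPC, 0.59 nM-46 µM) final concentrations; follow-up screens used 11-point dilutions.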
# Potency is read from the fitted curve at half-maximal effect.
row,SMILES,Potency
1,Cc1cc(N2CCOCC2)cc2[nH]c(-c3c(NC[C@@H](O)c4cccc(Cl)c4)cc[nH]c3=O)nc12,18.7 µM (active)
2,CCc1cc2c(cc1N1CCC(N3CCOCC3)CC1)C(C)(C)c1[nH]c3cc(C#N)ccc3c1C2=O,inactive
3,Cc1cn2cc(C(=O)N(C)CCO)cc(N[C@@H]3CCOc4cccc(C)c43)c2n1,inactive
4,CC(NCc1ccc2c(c1)nc(NC(=O)c1ccc(-c3cn[nH]c3)s1)n2CC(C)(C)O)C(C)(C)C (configuration not stated),1.18 µM (active)
5,O=C(Cc1ccc(-c2ccc(OCCN3CCOCC3)cc2)cn1)NCc1ccccc1,3.72 µM (active)
6,Cc1ccc(S(=O)(=O)Nc2cc(Cl)ccc2C(=O)Nc2nc(-c3ccccc3)cs2)cc1,inactive
7,COc1cc2ncn(-c3cc(OCc4ccccc4C(F)(F)F)c(C(N)=O)s3)c2cc1OC,23.5 µM (active)
8,Cn1cncc1[C@@](N)(c1ccc(Cl)cc1)c1ccc2c(c1)c(-c1cccc(Cl)c1)cc(=O)n2C,18.7 µM (active)
9,CN(C)CC=CC(=O)Nc1cc2c(Nc3ccc(F)c(Cl)c3)ncnc2cc1O[C@H]1CCOC1,18.7 µM (active)
10,O=C(Nc1cc(C(F)(F)F)cc(C(F)(F)F)c1)c1cc(Cl)ccc1O,4.69 µM (active)
11,Cc1c(Cn2c(C)nc3c(C(=O)O)cc(N4CCOCC4)cc32)cccc1C(F)(F)F,inactive
12,c1cc(-c2cnn3cc(-c4ccc(OCCN5CCCCC5)cc4)cnc23)ccn1,inactive
13,Nc1nc(-c2nn(Cc3ccccc3F)c3ncccc23)nc(N)c1N1CCOCC1,inactive
14,COc1cc2c(NC3CCN(C(C)C)CC3)nc(C3CCCCC3)nc2cc1OCCCN1CCCC1,inactive
15,COc1cc(OC2CCN(C)CC2)ccc1Nc1ncc2c(n1)n(C1CCCC1)c(=O)n2C,23.5 µM (active)
16,COc1cc2c(Oc3ccc4[nH]c(C)cc4c3F)ncnc2cc1OCCCN1CCCC1,inactive

# Experiment: qHTS of pediatric cancer cell lines to identify multiple opportunities for drug repurposing: Primary screen for Saos-2 cells (AID 1347097); also: nearly all actives have a fitted effect of over 40% in size
# Conditions: Saos-2 viability, CellTiter-Glo ATP luminescence, 48 h; series mostly up to 46 µM
# How it was run: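 Viability was measured as metabolically active cells after 48 hours of treatment, read by CellTiter-Glo luminescence. Compounds were tested at multiple final concentrations, giving concentration-response curves.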
row,SMILES,Potency
1,O=C(O)CCCc1c[nH]c2ccccc12,inactive
2,CNC(=O)CN1CCC(Oc2cc3c(Nc4cccc(Cl)c4F)ncnc3cc2OC)CC1,0.0187 µM (active)
3,CN(C)CCCN=c1c2ccccc2n(C)c2[nH]c(=O)n(C)c(=O)c12,inactive
4,COc1cc2nccc(Oc3ccc(NC(=O)C4(C(=O)Nc5ccc(F)cc5)CC4)cc3)c2cc1OC,18.7 µM (active)
5,COC(=O)Nc1nc2ccc(C(=O)c3ccc(F)cc3)cc2[nH]1,0.526 µM (active)
6,CC(=O)SC[C@@H](C)C(=O)N1CCC[C@H]1C(=O)N[C@@H](Cc1ccccc1)C(=O)O,inactive
7,CCC[C@H](NC(=O)C(C#N)=Cc1cccc(Br)n1)c1ccccc1,33.2 µM (active)
8,Cc1ccc(C(N)=O)cc1Nc1nccc(-c2cn(C(C)C)c3cnccc23)n1,4.69 µM (active)
9,Cc1cc(Nc2cc(CN3CCOCC3)c3nc(C)c(Cc4ccc(Cl)cc4F)n3n2)n[nH]1,5.9 µM (active)
10,CCCCOc1c(C(=O)c2c(F)cc(C)cc2F)cnc2n[nH]cc12,3.72 µM (active)
11,COC(=O)[C@]12CCC(C)(C)C[C@@H]1[C@@H]1C(=O)C=C3[C@@]4(C)C=C(C#N)C(=O)C(C)(C)[C@@H]4CC[C@@]3(C)[C@]1(C)CC2,0.743 µM (active)
12,CNc1nccc(-c2cccnc2Oc2cc(C(=O)Nc3cccc(C(F)(F)F)c3)ccc2C)n1,16.6 µM (active)
13,O=C(c1ccc(Nc2nccc(-c3cc4ccccc4s3)n2)cc1)N1CCC(N2CCCC2)CC1,16.6 µM (active)
14,O=C(O)c1ccc2c(c1)nc(Nc1cccc(Cl)c1)c1ccncc12,4.69 µM (active)
15,Cc1cc(N2CCOCC2)cc2[nH]c(-c3c(NC[C@@H](O)c4cccc(Cl)c4)cc[nH]c3=O)nc12,0.0833 µM (active)
16,COc1cc(=C2C=c3ccccc3=N2)[nH]c1=Cc1[nH]c(C)cc1C,4.69 µM (active)
17,Cc1cn2cc(C(=O)N(C)CCO)cc(N[C@@H]3CCOc4cccc(C)c43)c2n1,inactive
18,CC(NCc1ccc2c(c1)nc(NC(=O)c1ccc(-c3cn[nH]c3)s1)n2CC(C)(C)O)C(C)(C)C (configuration not stated),0.743 µM (active)
19,O=C(Cc1ccc(-c2ccc(OCCN3CCOCC3)cc2)cn1)NCc1ccccc1,0.0148 µM (active)
20,COc1cc2ncn(-c3cc(OCc4ccccc4C(F)(F)F)c(C(N)=O)s3)c2cc1OC,10.5 µM (active)
21,Cn1cncc1[C@@](N)(c1ccc(Cl)cc1)c1ccc2c(c1)c(-c1cccc(Cl)c1)cc(=O)n2C,18.7 µM (active)
22,CN(C)CC=CC(=O)Nc1cc2c(Nc3ccc(F)c(Cl)c3)ncnc2cc1O[C@H]1CCOC1,10.5 µM (active)
23,O=C(Nc1cc(C(F)(F)F)cc(C(F)(F)F)c1)c1cc(Cl)ccc1O,2.64 µM (active)
24,Nc1nc(-c2nn(Cc3ccccc3F)c3ncccc23)nc(N)c1N1CCOCC1,inactive
25,COc1cc2c(NC3CCN(C(C)C)CC3)nc(C3CCCCC3)nc2cc1OCCCN1CCCC1,18.7 µM (active)
26,COc1cc(OC2CCN(C)CC2)ccc1Nc1ncc2c(n1)n(C1CCCC1)c(=O)n2C,18.7 µM (active)
